Compound activity (PubChem)
Shown are actives, neighbours in structure and some others; about 1.4% of the full set was active somewhere.
FBPA Giardia inh = inhibitors of Giardia lamblia fructose-1,6-bisphosphate aldolase. A8B2U2. purified Giardia FBPA. Potency, µM (doses to about 59.6 µM), hits mostly inhibitors. 0.71% of 290,000 active. AID 2451; further: nearly all actives have a fitted effect of over 55% in size
Target sequence (A8B2U2 whole entry, looked up): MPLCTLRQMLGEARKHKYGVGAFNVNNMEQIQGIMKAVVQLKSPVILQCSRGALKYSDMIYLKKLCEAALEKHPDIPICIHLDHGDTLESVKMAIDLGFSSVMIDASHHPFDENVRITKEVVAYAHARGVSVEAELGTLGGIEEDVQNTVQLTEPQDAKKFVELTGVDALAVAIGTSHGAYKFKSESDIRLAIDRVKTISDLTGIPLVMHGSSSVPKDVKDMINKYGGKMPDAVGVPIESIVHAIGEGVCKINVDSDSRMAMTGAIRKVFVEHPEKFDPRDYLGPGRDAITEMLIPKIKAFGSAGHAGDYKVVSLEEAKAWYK
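Giardia FBPA (40 nM reagent) was preincubated 10 min at RT with compound (up to 57.5 uM final), then substrate plus GAPDH/TPI/NAD/arsenate coupling system with diaphorase/resazurin was added; resorufin fluorescence (525/598 nm) was read after 20 min.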
AmpC inh detg = AmpC beta-lactamase inhibition with detergent present; 0.041% of 370,000 active; AmpC hydrolysis of nitrocefin, absorbance 480 nm, 0.01% Triton; Potency, µM (doses to about 114 µM), actives largely listed as inhibitors; P00811; AID 485294; further: nearly all actives have a fitted effect of over 25% in size
Target sequence (P00811 whole entry, looked up): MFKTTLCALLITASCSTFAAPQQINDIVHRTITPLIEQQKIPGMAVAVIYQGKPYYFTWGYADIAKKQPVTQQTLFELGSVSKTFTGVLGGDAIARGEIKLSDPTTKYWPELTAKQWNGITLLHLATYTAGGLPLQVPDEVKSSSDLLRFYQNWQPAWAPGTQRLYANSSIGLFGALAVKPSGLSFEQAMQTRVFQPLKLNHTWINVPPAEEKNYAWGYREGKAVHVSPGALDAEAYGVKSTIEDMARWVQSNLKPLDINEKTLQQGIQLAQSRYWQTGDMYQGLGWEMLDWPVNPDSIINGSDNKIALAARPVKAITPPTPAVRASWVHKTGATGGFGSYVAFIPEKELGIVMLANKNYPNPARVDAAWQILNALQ
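20 mM phosphate pH 7.0 + 0.01% (detergent screen) or 0.0001% Triton X-100; 5.3 nM AmpC reagent; cpd preinc 15 min RT; nitrocefin (800 uM stock) to start; A480 q20 s × 4 min; Activity was normalised to no-enzyme and no-compound control wells.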
AmpC no deterg = inhibitors of E. coli AmpC beta-lactamase without detergent. P00811. AmpC nitrocefin hydrolysis, absorbance 480 nm, 0.0001% Triton. Potency, µM (series often up to 57.1 µM), hits mostly inhibitors. 0.52% of 330,000 active. AID 485341; further: nearly all actives have a fitted effect of over 20% in size
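20 mM phosphate pH 7.0 + 0.01% (detergent screen) or 0.0001% Triton X-100; 5.3 nM AmpC reagent; cpd preinc 15 min RT; nitrocefin (800 uM stock) to start; A480 q20 s × 4 min; Activity was normalised to no-enzyme and no-compound control wells.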
LmPK inhibitor = inhibitors of Leishmania mexicana pyruvate kinase; 0.37% of 290,000 active; purified LmPK, Kinase-Glo ATP luminescence, 1 h; Q27686; Potency, µM (highest dose often 57.5 µM), actives largely listed as inhibitors
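0.1 nM LmPK, 0.5 mM PEP, 0.1 mM ADP; 50 mM imidazole pH 7.2, 7 mM MgCl2, 50 mM KCl; 1 h RT. Kinase-Glo luminescence readout, normalized to no-enzyme (full inhibition) and uninhibited wells.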
RE007 growth inh = less growth of the S. pombe RE007 Vpr strain | Potency, µM (titrated, usually from 92.2 µM), actives largely listed as inhibitors | S. pombe RE007 Vpr strain, BacTiter-Glo ATP luminescence, 24 h | 0.21% of 360,000 active | AID 651644; active means well fitted falling curve with a large enough effect; inconclusive means small, poorly fitted or top-dose-only effect; inactive means no such curve, though single readings can be large or run the other way; further: nearly all actives have a fitted effect of over 50% in size
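Fission yeast RE007 carrying one integrated HIV-1 vpr copy, seeded at OD 0.01 in PMG+AL medium with 23 nL pinned compound. Grown 24 h at 30 degrees; viability read by BacTiter-Glo luminescence after 5 min.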
TbPYK inhibitor = inhibitors of Trypanosoma brucei pyruvate kinase. Q57TT1. TbPYK enzyme, Kinase-Glo Plus ATP luminescence, 45 min. Potency, µM (top dose mostly 76.8 µM), usual class: inhibitors. 0.12% of 410,000 active; further: nearly all actives have a fitted effect of over 50% in size
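ADP (130 uM final) triggers the TbPYK reaction after compound addition; incubation is 45 min at room temperature. Kinase-Glo Plus is then added and luminescence imaged. Normalized data are fitted to concentration-effect curves.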
A number is an active result; n = inactive; u = inconclusive; x = no result shown; [ ] = dose if it differs, or a comment. Unless noted, the call rests on the fitted dose curve; in most records, active means well fitted curve in the direction sought with a large enough effect; inconclusive means small, poorly fitted or top-dose-only effect, or another doubt; inactive means no such curve, though single readings can be large; an effect the other way counts as inactive or inconclusive.

SMILES | FBPA Giardia inh | AmpC inh detg | AmpC no deterg | LmPK inhibitor | RE007 growth inh | TbPYK inhibitor
C[C@@H]1CN(CC(=O)Nc2ccc3c(c2)Cc2cccc(-c4cc(=O)cc(N5CCOCC5)o4)c2S3)C[C@H](C)O1 | x | x | x | x | x | n
Cc1cc(OCCn2cc(C(=O)c3cccs3)c3ccccc32)ccc1Cl | x | n | x | x | x | n
OCC1OC(OC2C(CO)OC(OC3C(CO)OC(O)C(O)C3O)C(O)C2O)C(O)C(O)C1O (stereo not drawn) | x | x | x | x | x | n
COc1cc2c(cc1OC)-c1n[nH]c(=S)n1C(C)(C)C2 | n | n | n | 17.8µM | n | u
O=S(=O)(Nc1ccc(O)c2ccccc12)c1ccc(Br)cc1 | x | n | 11.2µM | u | x | x
COc1ccc(-n2ncc3c(N4CCCCC4)ncnc32)cc1 | n | n | n | 16µM | n | n
COc1ccc(-c2ccc(NS(=O)(=O)c3ccc(OC)c(OC)c3)cc2)nn1 | x | n | x | x | x | n
CC(C)[C@H](NC(=O)OC(C)(C)C)c1nnc(S(=O)(=O)Cc2c(F)cccc2Cl)o1 | n | 2µM | 2.5µM | n | n | n
O=S(=O)(Nc1ccc(O)c2ccccc12)c1cccs1 | u | n | n | 11.2µM | n | n
CN(C)S(=O)(=O)c1cccc(NC(=S)Nc2cccc3cnccc23)c1 | 2.5µM | n | n | n | n | n
Cc1c([N+](=O)[O-])cc(N2C(=O)C=CC2=O)cc1[N+](=O)[O-] | x | x | x | x | n | 25µM
COc1ccc(S(=O)(=O)N2Cc3ccccc3CC2C(=O)Nc2ccc(O)cc2)cc1OC (stereo not drawn) | n | u | 0.71µM | n | n | n
O=C1C(Cl)=C(N2CCCCC2)C(=O)C(Cl)=C1c1cnc(N2CCCCC2)s1 | 7.1µM | n | n | 20µM | n | u
CCn1c(SCc2ccc(F)cc2Cl)nc(=O)c2c(C(=O)OC)cc(C3CC3)nc21 | x | x | x | x | x | n
Cc1nn(-c2nc3ccccc3[nH]2)c(N)c1-c1ccccc1 | n | n | n | n | 28µM | n
COc1ccc(Cl)cc1C(=O)NNC(=O)c1[nH]c(C)c(C(C)=O)c1C | x | x | 10µM | x | n | n
O=C(Nc1ccc(Cl)cn1)Nc1ccccc1F | n | n | n | n | n | n
CC(C)Cn1c2c(c(O)c(C(=O)Nc3ccc(F)cc3)c1=O)CCCC2 | n | n | n | n | n | n
Cc1ccc(C(=O)Nc2ccc3c(c2)OCO3)o1 | n | n | n | 18µM | u | u
CCC(=O)NC(NC(=S)Nc1cccc2cccnc12)C(Cl)(Cl)Cl (stereo not drawn) | n | u | n | n | n | n
CCc1cc[n+](-c2nc([O-])sc2C=O)cc1 | u | n | n | n | n | n
COc1cc(NC(=O)C2CCCN(S(=O)(=O)c3cn(C)cn3)C2)cc(OC)c1 (stereo not drawn) | x | n | x | x | x | n
CCCCC(F)(F)[C@@]1(O)CC[C@H]2[C@H](CC(=O)[C@@H]2CCCCCCC(=O)O)O1 | x | x | x | x | x | n
COc1ccc(/C=N/NC(=O)c2ccc(-c3ccccc3)cc2)cc1O | n | n | 35.5µM | n | n | n
CCCS(=O)(=O)NCCc1sc2nc(-c3ccc(Cl)cc3)nn2c1C | x | n | x | x | x | n
SMILES | FBPA Giardia inh | AmpC inh detg | AmpC no deterg | LmPK inhibitor | RE007 growth inh | TbPYK inhibitor
O=Nc1ccc(NOC(=O)c2ccc(Br)cc2)cc1 | x | n | n | n | x | x
Cc1cccc(-c2nc(S(=O)(=O)c3ccccc3)c(N3CCN(c4ccccc4)CC3)o2)c1 | x | n | x | x | x | n
O=C1c2ccccc2-c2n[nH]c3cccc1c23 | n | x | x | x | n | n
O=C(Cn1nc(C(=O)O)c2ccccc2c1=O)Nc1cc(Cl)cc(Cl)c1 | n | n | 11µM | n | n | n
CCOc1ccc(-c2ccc(SC)nn2)cc1 | n | n | n | 5µM | u | u
Nc1nonc1C(=O)NCCN=Cc1ccccc1O | n | n | n | n | n | n
O=C1C(=O)c2ccc(-c3ccccc3)cc2-c2ccccc21 | 0.28µM | n | n | n | u | n
CC(=O)Oc1ccccc1C(=O)C=Cc1cccc([N+](=O)[O-])c1 | x | x | x | x | 25µM | n
COc1ccc(C(=O)N/N=C/c2ccc(OC(=O)c3cccc4ccccc34)c([N+](=O)[O-])c2)cc1 | n | n | 28.2µM | n | n | n
Nc1ccc(-c2c3ccc(=O)cc-3oc3cc(O)ccc23)cc1C(=O)O | n | u | n | n | n | n
CCOc1ccc(C(=O)c2cn(CC(=O)Nc3ccc4c(c3)OCCO4)c3ccc(F)cc3c2=O)cc1 | x | n | x | x | x | n
Cc1onc(-c2ccccc2)c1C(=O)NC(=S)NNC(=O)c1cc(-c2ccc(F)cc2)n[nH]1 | n | n | 2µM | n | n | n
COc1ccc(OC)c(S(=O)(=O)ON2C(=O)c3ccccc3C2=O)c1 | n | 39.8µM | u | u | n | n
Cc1cccc(-c2noc(-c3ccc4c(c3)OCO4)n2)c1 | n | n | n | n | n | n
Cc1ccc(NC(=O)c2cc(CN3CCOCC3)on2)cc1Cl | x | n | x | x | x | n
Nc1c(N(CCC2=CCCCC2)C(=O)COc2ccc(F)cc2)c(=O)[nH]c(=O)n1Cc1ccccc1 | x | n | n | x | n | n
Cc1cccc(-n2ncc3c(N4CCN(c5ccccc5)CC4)ncnc32)c1 | x | n | x | x | x | n[15.4 µM]
COc1ccc(C(=O)Nc2nc3n(n2)C(c2ccc(F)cc2)C=C(c2ccc(Cl)cc2)N3)cc1 (stereo not drawn) | x | n | x | x | x | n
CCc1nn(CC(=O)N2CCN(c3cccc(C)c3)C(C)C2)c(=O)c2cc3sccc3n12 (stereo not drawn) | x | n | x | x | x | n
CS(=O)(=O)N(CC(=O)Nc1ccc2c(c1)OCO2)Cc1ccccc1 | n | n | u | n | n | n
CC(=O)Oc1ccc(OC(C)=O)c(SCCCCCCl)c1 | n | n | n | 11µM | n | n
Cc1onc(-c2ccccc2Cl)c1-c1nc(-c2ccccn2)no1 | n | n | n | n | n | n
CCC(C)NCCOCCOc1ccc(C)cc1OC (stereo not drawn) | n | n | n | n | x | n
COC(=O)CCC(=O)OC1(C)C(=O)C2=CN(CCc3ccccn3)C(c3ccc(OC)cc3)=CC2=C(Br)C1=O (stereo not drawn) | u | x | x | n[11.5 µM] | n | n
CCCCn1c(NC(=O)c2ccco2)c(S(=O)(=O)c2ccc(C)cc2)c2nc3ccccc3nc21 | u | n | n | n | n | n
O=C(Cn1nc(C(=O)O)c2ccccc2c1=O)Nc1ccc(Br)cc1 | n | n | n | n | n | n
O=C(c1cc(-c2ccco2)on1)N1CCN(c2ccccc2)CC1 | n | n | 3.16µM | n | n | n
CCOc1cccc(C=Nc2cc(C)cc(C)c2O)c1O | u | u | n | 22.4µM | n | n
COc1ccc(OC)c(N=C2C(=O)Nc3ccccc32)c1 | u | n | n | n | n | n
